Assay results reported in the supplement of paper PMC8728848.
Shown is part of a subset that was picked to be rich in the strongest signals.

How the values were obtained:
Experiment in all cases: glycan array binding signal (z-score within array); higher = stronger binding
Details in all cases: glycan notation: IUPAC condensed, linker removed
[1] = target: Fuc(a1-2)Gal(b1-3)GalNAc(b1-3)Gal
Summary of the method: (§1)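 Glycan array data were curated from 3228 arrays in the Consortium for Functional Glycomics database and kept only where the protein sequence was available. Glycan names were converted to IUPAC-condensed notation, and columns mapping to the same glycan were averaged. The binding signal is a within-array Z-score, averaged across arrays of the same protein sequence at different concentrations or buffers and across linkers. Negative Z-scores can be read as non-binding.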

Fuc(a1-2)Gal(b1-4)Glc = target: Fuc(a1-2)Gal(b1-4)Glc
Summary of the method: as §1

[2] = target: Fuc(a1-2)Gal(b1-4)GlcNAc(b1-2)Man(a1-3)[Fuc(a1-2)Gal(b1-4)GlcNAc(b1-2)Man(a1-6)]Man(b1-4)GlcNAc(b1-4)[Fuc(a1-6)]GlcNAc
Summary of the method: as §1

[3] = target: Fuc(a1-2)[Gal(a1-3)]Gal(b1-3)GalNAc(b1-3)Gal(a1-4)Gal(b1-4)Glc
Summary of the method: as §1

[4] = target: Fuc(a1-2)[Gal(a1-3)]Gal(b1-3)GlcNAc
Summary of the method: as §1

[5] = target: Fuc(a1-2)[Gal(a1-3)]Gal(b1-4)GlcNAc(b1-2)Man(a1-3)[Fuc(a1-2)[Gal(a1-3)]Gal(b1-4)GlcNAc(b1-2)Man(a1-6)]Man(b1-4)GlcNAc(b1-4)GlcNAc
Summary of the method: as §1

[6] = target: Fuc(a1-2)[Gal(a1-3)]Gal(b1-4)GlcNAc(b1-6)GalNAc
Summary of the method: as §1

Gal(a1-3)Gal(b1-3)GlcNAc = target: Gal(a1-3)Gal(b1-3)GlcNAc
Summary of the method: as §1

[7] = target: Gal(a1-3)Gal(b1-3)GlcNAc(b1-6)GalNAc
Summary of the method: as §1

[8] = target: Gal(a1-3)Gal(b1-4)GlcNAc(b1-3)GalNAc
Summary of the method: as §1

Gal(a1-4)GlcNAc = target: Gal(a1-4)GlcNAc
Summary of the method: as §1

Gal(b1-3)Gal = target: Gal(b1-3)Gal
Summary of the method: as §1

Gal(b1-3)Gal(b1-4)GlcNAc = target: Gal(b1-3)Gal(b1-4)GlcNAc
Summary of the method: as §1

[9] = target: Gal(b1-3)GlcNAc(a1-6)Gal(b1-4)GlcNAc
Summary of the method: as §1

Gal(b1-3)GlcNAc(b1-2)Man = target: Gal(b1-3)GlcNAc(b1-2)Man
Summary of the method: as §1

[10] = target: Gal(b1-3)GlcNAc(b1-3)Gal(b1-3)GlcNAc
Summary of the method: as §1

[11] = target: Gal(b1-3)GlcNAc(b1-6)GalNAc
Summary of the method: as §1

[12] = target: Gal(b1-3)[Fuc(a1-4)]GlcNAc(b1-3)Gal(b1-3)[Fuc(a1-4)]GlcNAc
Summary of the method: as §1

Gal(b1-4)Glc6S = target: Gal(b1-4)Glc6S
Summary of the method: as §1

[13] = target: Gal(b1-4)GlcNAc(a1-6)Gal(b1-4)GlcNAc
Summary of the method: as §1

Gal(b1-4)GlcNAc(b1-2)Man = target: Gal(b1-4)GlcNAc(b1-2)Man
Summary of the method: as §1

[14] = target: Gal(b1-4)GlcNAc(b1-3)Gal(b1-3)GlcNAc
Summary of the method: as §1

[15] = target: Gal(b1-4)GlcNAc(b1-3)Gal(b1-4)GlcNAc(b1-3)Gal(b1-4)GlcNAc(b1-2)Man(a1-3)[Gal(b1-4)GlcNAc(b1-3)Gal(b1-4)GlcNAc(b1-3)Gal(b1-4)GlcNAc(b1-2)Man(a1-6)]Man(b1-4)GlcNAc(b1-4)GlcNAc
Summary of the method: as §1

[16] = target: Gal(b1-4)GlcNAc(b1-6)GalNAc
Summary of the method: as §1

Gal3S(b1-3)GalNAc = target: Gal3S(b1-3)GalNAc
Summary of the method: as §1

Gal3S(b1-4)Glc = target: Gal3S(b1-4)Glc
Summary of the method: as §1

[17] = target: Gal3S(b1-4)[Fuc(a1-3)]GlcNAc
Summary of the method: as §1

[18] = target: Gal3S(b1-4)[Fuc(a1-3)]GlcNAc6S
Summary of the method: as §1

Gal4S(b1-4)GlcNAc = target: Gal4S(b1-4)GlcNAc
Summary of the method: as §1

Gal6S(b1-4)GlcNAc = target: Gal6S(b1-4)GlcNAc
Summary of the method: as §1

B1: Cohesin-hMARCO (Homo sapiens) (protein)
chain: LDDLDAVRIKVDTVNAKPGDTVRIPVRFSGIPSKGIANCDFVYSYDPNVLEIIEIEPGDIIVDPNPDKSFDTAVYPDRKIIVFLFAEDSGTGAYAITKDGVFATIVAKVKEGAPNGLSVIKFVEVGGFANNDLVEQKTQFFDGGANVGDTTEPATPTTPVTTPTTTDDLDAASVRIVGSSNRGRAEVYYSGTWGTICDDEWQNSDAIVFCRMLGYSKGRALYKVGAGTGQIWLDNVQCRGTESTLWSCTKNSWGHHDCSHEEDAGVECSVHHHHHH
glycan array binding signal (z-score) [1]: 3.9
glycan array binding signal (z-score) (Fuc(a1-2)Gal(b1-4)Glc): 0.78
glycan array binding signal (z-score) [2]: -0.156
glycan array binding signal (z-score) [3]: -0.528
glycan array binding signal (z-score) [4]: 2.72
glycan array binding signal (z-score) [5]: -0.358
glycan array binding signal (z-score) [6]: -0.528
glycan array binding signal (z-score) (Gal(a1-3)Gal(b1-3)GlcNAc): 11.2
glycan array binding signal (z-score) [7]: 2.88
glycan array binding signal (z-score) [8]: -0.296
glycan array binding signal (z-score) (Gal(a1-4)GlcNAc): -0.083
glycan array binding signal (z-score) (Gal(b1-3)Gal): -0.397
glycan array binding signal (z-score) (Gal(b1-3)Gal(b1-4)GlcNAc): -0.262
glycan array binding signal (z-score) [9]: -0.309
glycan array binding signal (z-score) (Gal(b1-3)GlcNAc(b1-2)Man): -0.288
glycan array binding signal (z-score) [10]: -0.434
glycan array binding signal (z-score) [11]: 1.7
glycan array binding signal (z-score) [12]: 5.33
glycan array binding signal (z-score) (Gal(b1-4)Glc6S): -0.057
glycan array binding signal (z-score) [13]: 0.044
glycan array binding signal (z-score) (Gal(b1-4)GlcNAc(b1-2)Man): -0.48
glycan array binding signal (z-score) [14]: -0.462
glycan array binding signal (z-score) [15]: 0.365
glycan array binding signal (z-score) [16]: 1.21
glycan array binding signal (z-score) (Gal3S(b1-3)GalNAc): 0.13
glycan array binding signal (z-score) (Gal3S(b1-4)Glc): 3.03
glycan array binding signal (z-score) [17]: -0.386
glycan array binding signal (z-score) [18]: 3.73
glycan array binding signal (z-score) (Gal4S(b1-4)GlcNAc): -0.154
glycan array binding signal (z-score) (Gal6S(b1-4)GlcNAc): -0.215
